Test results from PubChem BioAssay (EPA / NIEHS).
Several values for one entry are separate records, joined by “and”; a condition that tells them apart may be missing. Equal entries are not always repeated. Activity calls are given as the source filed them. How the source made its calls: active means hit-call score of the fitted dose curve at least 0.9, where 1 is the maximum; inactive means score below 0.9.

read-out: not listed separately; experiment: BSK_hDFCGF_SRB: Viability Assessment in the BioMAP Diversity Plus: hDFCGF Assay (AID 2283061); conditions: primary human foreskin fibroblasts;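 further: cells exposed to compound for 24 h before the read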
In short: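 Viability was read as total protein: after 10% TCA fixation, wells were stained with 0.1% sulforhodamine B and read at 560 nm. Primary human foreskin fibroblasts were dosed for 24 h, with bidirectional fitting versus DMSO.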

| Structure (SMILES) | outcome | AC50 |
| --- | --- | --- |
| NC(=O)N(O)[C@@H]1COc2cc(OCc3ccccc3)ccc21 | inactive |  |
| c1ccc(C(O[C@@H]2CCCN(CCc3ccc4c(c3)OCO4)C2)c2ccccc2)cc1 |  | 29 µM (active) |
| CCCOc1ccc(S(=O)(=O)N2CCN(CC)CC2)cc1-c1nc2c(CC)n(Cc3ccccn3)nc2c(=O)[nH]1 | inactive |  |
| CCCCOC(=O)c1ccccc1 | inactive |  |
| COS(C)(=O)=O | inactive |  |
| NNC(=O)c1ccncc1 | inactive |  |
| CCCCC(CC)C(=O)OCCOCCOCCOC(=O)C(CC)CCCC (configuration not stated) | inactive |  |
| O=S(=O)(O)c1ccc(N=Nc2c(O)ccc3cc(S(=O)(=O)O)ccc23)cc1 | inactive |  |
| CCN(CC)C(=S)SSC(=S)N(CC)CC |  | 4.75 µM (active) |
| OC[C@H]1O[C@@H]2O[C@H]3[C@H](O)[C@@H](O)[C@@H](O[C@H]4[C@H](O)[C@@H](O)[C@@H](O[C@H]5[C@H](O)[C@@H](O)[C@@H](O[C@H]6[C@H](O)[C@@H](O)[C@@H](O[C@H]7[C@H](O)[C@@H](O)[C@@H](O[C@H]1[C@H](O)[C@H]2O)O[C@@H]7CO)O[C@@H]6CO)O[C@@H]5CO)O[C@@H]4CO)O[C@@H]3CO | inactive |  |
| OC(CCl)CCl | inactive |  |
| C=CCc1cc(S(=O)(=O)c2ccc(O)c(CC=C)c2)ccc1O |  | 14.8 µM (active) |
| c1ccc2c(c1)-c1cccc3c1c-2cc1ccccc13 | inactive |  |
| CCCC(CCC)C(=O)O | inactive |  |
| CC1(C)C(=O)N(Cl)C(=O)N1Cl | inactive |  |
| Cc1ccc(S(=O)(=O)NC(=O)NN2CCCCCC2)cc1 | inactive |  |
| COc1cc2c(c(OC)c1OC)-c1ccc(OC)c(=O)cc1[C@@H](NC(C)=O)CC2 | inactive |  |
| Cc1cccc(O)c1C | inactive |  |
| C[C@@H](Oc1ccc(CNC(=O)c2cccnc2Oc2ccc3c(c2)OCO3)c(F)c1)C(=O)O | inactive |  |
| CCCCCCCCN(C)C | inactive |  |
| NCC(F)(F)C(F)(F)C(F)(F)C(F)(F)F | inactive |  |
| NC(=O)NN=Cc1ccc([N+](=O)[O-])o1 | inactive |  |
| Cc1ncc([C@@H](CCCCCCc2ccc3c(n2)NCCC3)CC(=O)O)cn1 | inactive |  |
| Cn1cc[nH]c1=S | inactive |  |
| OC(O)(C(F)C(O)(O)C(F)(F)F)C(F)(F)F | inactive |  |
| CCCCCCCCCCCCCCCCOS(=O)(=O)O |  | 13.7 µM (active) |
| c1ccc2ncccc2c1 | inactive |  |

read-out: TIMP metallopeptidase inhibitor 1 (TIMP1), TIMP1 (gene 7076); experiment: BSK_hDFCGF_TIMP1: BioMAP Diversity Plus: hDFCGF Assay for TIMP metallopeptidase inhibitor 1 (TIMP1) Biomarker Activity (AID 2283062); conditions: primary human foreskin fibroblasts; actives raise or lower the signal
In short: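 TIMP-1 measured by ELISA 24 h after chemical dosing of primary human skin fibroblasts, with gain or loss fitted relative to DMSO. Parallel SRB staining (560 nm) monitored overt cytotoxicity.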

| Structure (SMILES) | outcome | AC50 |
| --- | --- | --- |
| NC(=O)N(O)[C@@H]1COc2cc(OCc3ccccc3)ccc21 | inactive |  |
| c1ccc(C(O[C@@H]2CCCN(CCc3ccc4c(c3)OCO4)C2)c2ccccc2)cc1 | inactive |  |
| CCCOc1ccc(S(=O)(=O)N2CCN(CC)CC2)cc1-c1nc2c(CC)n(Cc3ccccn3)nc2c(=O)[nH]1 | inactive |  |
| CCCCOC(=O)c1ccccc1 | inactive |  |
| COS(C)(=O)=O | inactive |  |
| NNC(=O)c1ccncc1 | inactive |  |
| CCCCC(CC)C(=O)OCCOCCOCCOC(=O)C(CC)CCCC (configuration not stated) | inactive |  |
| O=S(=O)(O)c1ccc(N=Nc2c(O)ccc3cc(S(=O)(=O)O)ccc23)cc1 | inactive |  |
| Cn1c(=O)c2[nH]cnc2n(C)c1=O | inactive |  |
| CCN(CC)C(=S)SSC(=S)N(CC)CC |  | 2.03 µM (active) |
| OC[C@H]1O[C@@H]2O[C@H]3[C@H](O)[C@@H](O)[C@@H](O[C@H]4[C@H](O)[C@@H](O)[C@@H](O[C@H]5[C@H](O)[C@@H](O)[C@@H](O[C@H]6[C@H](O)[C@@H](O)[C@@H](O[C@H]7[C@H](O)[C@@H](O)[C@@H](O[C@H]1[C@H](O)[C@H]2O)O[C@@H]7CO)O[C@@H]6CO)O[C@@H]5CO)O[C@@H]4CO)O[C@@H]3CO | inactive |  |
| OC(CCl)CCl | inactive |  |
| C=CCc1cc(S(=O)(=O)c2ccc(O)c(CC=C)c2)ccc1O |  | 26.4 µM (active) |
| c1ccc2c(c1)-c1cccc3c1c-2cc1ccccc13 | inactive |  |
| CCCC(CCC)C(=O)O | inactive |  |
| CC1(C)C(=O)N(Cl)C(=O)N1Cl | inactive |  |
| Cc1ccc(S(=O)(=O)NC(=O)NN2CCCCCC2)cc1 | inactive |  |
| COc1cc2c(c(OC)c1OC)-c1ccc(OC)c(=O)cc1[C@@H](NC(C)=O)CC2 | inactive |  |
| Cc1cccc(O)c1C | inactive |  |
| C[C@@H](Oc1ccc(CNC(=O)c2cccnc2Oc2ccc3c(c2)OCO3)c(F)c1)C(=O)O | inactive |  |
| CCCCCCCCN(C)C | inactive |  |
| NCC(F)(F)C(F)(F)C(F)(F)C(F)(F)F | inactive |  |
| NC(=O)NN=Cc1ccc([N+](=O)[O-])o1 | inactive |  |
| Cc1ncc([C@@H](CCCCCCc2ccc3c(n2)NCCC3)CC(=O)O)cn1 | inactive |  |
| Cn1cc[nH]c1=S | inactive |  |
| OC(O)(C(F)C(O)(O)C(F)(F)F)C(F)(F)F | inactive |  |
| CCCCCCCCCCCCCCCCOS(=O)(=O)O |  | 18.2 µM (active) |
| c1ccc2ncccc2c1 | inactive |  |

read-out: Monokine induced gamma interferon (MIG), CXCL9 (gene 4283); experiment: BSK_hDFCGF_MIG: BioMAP Diversity Plus: hDFCGF Assay for Monokine induced gamma interferon (MIG) Biomarker Activity (AID 2283063); conditions: primary human foreskin fibroblasts; actives raise or lower the signal
In short: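 Human primary foreskin fibroblasts in the hDFCGF system, exposed to test chemical for 24 h; MIG measured by ELISA. Bidirectional curve fitting against DMSO negative control as activity baseline.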

| Structure (SMILES) | outcome | AC50 |
| --- | --- | --- |
| NC(=O)N(O)[C@@H]1COc2cc(OCc3ccccc3)ccc21 | inactive |  |
| c1ccc(C(O[C@@H]2CCCN(CCc3ccc4c(c3)OCO4)C2)c2ccccc2)cc1 | inactive |  |
| CCCOc1ccc(S(=O)(=O)N2CCN(CC)CC2)cc1-c1nc2c(CC)n(Cc3ccccn3)nc2c(=O)[nH]1 | inactive |  |
| CCCCOC(=O)c1ccccc1 | inactive |  |
| COS(C)(=O)=O | inactive |  |
| NNC(=O)c1ccncc1 | inactive |  |
| CCCCC(CC)C(=O)OCCOCCOCCOC(=O)C(CC)CCCC (configuration not stated) | inactive |  |
| O=S(=O)(O)c1ccc(N=Nc2c(O)ccc3cc(S(=O)(=O)O)ccc23)cc1 | inactive |  |
| Cn1c(=O)c2[nH]cnc2n(C)c1=O | inactive |  |
| OC[C@H]1O[C@@H]2O[C@H]3[C@H](O)[C@@H](O)[C@@H](O[C@H]4[C@H](O)[C@@H](O)[C@@H](O[C@H]5[C@H](O)[C@@H](O)[C@@H](O[C@H]6[C@H](O)[C@@H](O)[C@@H](O[C@H]7[C@H](O)[C@@H](O)[C@@H](O[C@H]1[C@H](O)[C@H]2O)O[C@@H]7CO)O[C@@H]6CO)O[C@@H]5CO)O[C@@H]4CO)O[C@@H]3CO | inactive |  |
| OC(CCl)CCl | inactive |  |
| C=CCc1cc(S(=O)(=O)c2ccc(O)c(CC=C)c2)ccc1O |  | 30.7 µM (active) |
| c1ccc2c(c1)-c1cccc3c1c-2cc1ccccc13 | inactive |  |
| CCCC(CCC)C(=O)O | inactive |  |
| CC1(C)C(=O)N(Cl)C(=O)N1Cl | inactive |  |
| Cc1ccc(S(=O)(=O)NC(=O)NN2CCCCCC2)cc1 | inactive |  |
| COc1cc2c(c(OC)c1OC)-c1ccc(OC)c(=O)cc1[C@@H](NC(C)=O)CC2 | inactive |  |
| Cc1cccc(O)c1C | inactive |  |
| C[C@@H](Oc1ccc(CNC(=O)c2cccnc2Oc2ccc3c(c2)OCO3)c(F)c1)C(=O)O | inactive |  |
| CCCCCCCCN(C)C | inactive |  |
| NCC(F)(F)C(F)(F)C(F)(F)C(F)(F)F | inactive |  |
| NC(=O)NN=Cc1ccc([N+](=O)[O-])o1 | inactive |  |
| Cc1ncc([C@@H](CCCCCCc2ccc3c(n2)NCCC3)CC(=O)O)cn1 | inactive |  |
| Cn1cc[nH]c1=S | inactive |  |
| OC(O)(C(F)C(O)(O)C(F)(F)F)C(F)(F)F |  | 30 µM (active) and 36.3 µM (active) |
| CCCCCCCCCCCCCCCCOS(=O)(=O)O |  | 13.1 µM (active) |
| c1ccc2ncccc2c1 | inactive |  |
